What was measured:
Experiment in all cases: DAPPL (digital affinity profiling via proximity ligation, sequencing); 10 mM Tris-HCl pH 7.5, 50 mM NaCl, 1 mM DTT, 4% glycerol, room temperature, 30 min; GST-TFs on glutathione beads, 16-mer random dsDNA library, 0.1% formaldehyde crosslink after washing; high values mean tight binding
Settings in all cases: protein: recombinant; tags: N-terminal GST; dsDNA, one strand shown
ERF = target: T1, ERF (Homo sapiens, UniProt P50548 1-548)
T1 sequence: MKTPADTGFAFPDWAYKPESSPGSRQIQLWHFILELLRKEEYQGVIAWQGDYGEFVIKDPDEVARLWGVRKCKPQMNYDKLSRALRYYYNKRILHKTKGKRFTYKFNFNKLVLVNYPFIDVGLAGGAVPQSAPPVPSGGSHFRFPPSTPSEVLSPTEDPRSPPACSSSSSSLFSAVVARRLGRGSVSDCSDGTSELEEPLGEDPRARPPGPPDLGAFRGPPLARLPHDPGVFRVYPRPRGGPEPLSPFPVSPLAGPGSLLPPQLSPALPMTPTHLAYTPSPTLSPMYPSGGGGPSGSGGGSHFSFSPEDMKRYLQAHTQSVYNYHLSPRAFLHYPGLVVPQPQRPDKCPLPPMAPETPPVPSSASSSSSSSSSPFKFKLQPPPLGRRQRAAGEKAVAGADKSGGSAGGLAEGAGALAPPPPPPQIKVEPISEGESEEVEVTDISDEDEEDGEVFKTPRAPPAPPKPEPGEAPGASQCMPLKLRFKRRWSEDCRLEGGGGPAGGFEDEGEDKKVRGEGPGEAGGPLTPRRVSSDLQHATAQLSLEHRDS
Method in brief: (§1)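 Human transcription factors fused to GST were expressed in yeast, captured on glutathione beads, given DNA barcodes and pooled with a GST-only negative control. Pools were incubated with 200 nmole of a 16-mer random double-stranded DNA library in Tris/NaCl/DTT/glycerol buffer at room temperature for 30 min. They were then washed, crosslinked with 0.1% formaldehyde, proximity-ligated (BsaI/T4 ligase, 1 h, 37 °C), PCR-amplified and sequenced on an Illumina NextSeq500. Binding signal is each 6-mer's read frequency for a factor divided by its frequency for the GST control.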

ETV3L = target: T2, ETV3L (Homo sapiens, UniProt Q6ZN32 1-361)
T2 sequence: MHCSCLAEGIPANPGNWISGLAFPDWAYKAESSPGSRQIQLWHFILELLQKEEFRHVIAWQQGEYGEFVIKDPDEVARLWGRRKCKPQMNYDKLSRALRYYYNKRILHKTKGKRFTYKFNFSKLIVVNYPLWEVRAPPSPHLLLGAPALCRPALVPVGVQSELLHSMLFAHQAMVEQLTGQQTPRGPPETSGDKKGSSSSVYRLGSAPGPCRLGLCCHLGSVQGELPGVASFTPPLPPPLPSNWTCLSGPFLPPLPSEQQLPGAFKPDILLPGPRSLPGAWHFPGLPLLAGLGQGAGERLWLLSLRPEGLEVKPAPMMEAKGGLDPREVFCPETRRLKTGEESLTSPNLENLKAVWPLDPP
Method in brief: as §1

ETS2 = target: T3, ETS2 (Homo sapiens, UniProt P15036 1-469)
T3 sequence: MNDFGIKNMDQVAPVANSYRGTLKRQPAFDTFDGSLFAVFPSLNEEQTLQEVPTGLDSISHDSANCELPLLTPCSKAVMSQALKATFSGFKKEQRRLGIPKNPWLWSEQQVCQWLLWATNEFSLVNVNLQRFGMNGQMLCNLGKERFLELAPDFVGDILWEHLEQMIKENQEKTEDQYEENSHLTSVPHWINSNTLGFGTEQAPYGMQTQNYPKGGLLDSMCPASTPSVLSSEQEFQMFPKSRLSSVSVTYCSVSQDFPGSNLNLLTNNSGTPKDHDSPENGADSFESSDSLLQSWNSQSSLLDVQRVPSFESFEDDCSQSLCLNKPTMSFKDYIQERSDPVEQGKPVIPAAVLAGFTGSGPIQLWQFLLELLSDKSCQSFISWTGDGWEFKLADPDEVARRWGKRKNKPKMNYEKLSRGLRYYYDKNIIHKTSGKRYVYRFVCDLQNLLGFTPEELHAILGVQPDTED
Method in brief: as §1

SPDEF = target: T4, SPDEF (Homo sapiens, UniProt O95238 1-335)
T4 sequence: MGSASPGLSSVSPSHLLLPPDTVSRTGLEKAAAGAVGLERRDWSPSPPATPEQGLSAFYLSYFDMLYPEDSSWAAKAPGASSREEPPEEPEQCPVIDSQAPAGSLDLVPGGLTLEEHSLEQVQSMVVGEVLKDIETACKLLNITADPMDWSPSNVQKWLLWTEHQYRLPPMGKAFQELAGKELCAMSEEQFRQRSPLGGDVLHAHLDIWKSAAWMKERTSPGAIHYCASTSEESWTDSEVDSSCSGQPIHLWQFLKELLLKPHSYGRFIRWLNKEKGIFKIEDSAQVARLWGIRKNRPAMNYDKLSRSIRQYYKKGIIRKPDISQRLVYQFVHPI
Method in brief: as §1

ETV7 = target: T5, ETV7 (Homo sapiens, UniProt Q9Y603 1-341)
T5 sequence: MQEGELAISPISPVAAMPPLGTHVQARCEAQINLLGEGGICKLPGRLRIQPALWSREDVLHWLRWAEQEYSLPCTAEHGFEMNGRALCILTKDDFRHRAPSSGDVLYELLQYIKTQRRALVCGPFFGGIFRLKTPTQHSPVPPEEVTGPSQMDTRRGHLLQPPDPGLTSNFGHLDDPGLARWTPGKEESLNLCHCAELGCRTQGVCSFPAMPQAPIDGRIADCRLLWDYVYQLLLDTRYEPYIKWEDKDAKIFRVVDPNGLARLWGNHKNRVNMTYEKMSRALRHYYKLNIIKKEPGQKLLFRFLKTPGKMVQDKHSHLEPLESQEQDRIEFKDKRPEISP
Method in brief: as §1

ELF5 = target: T6, ELF5 (Homo sapiens, UniProt Q9UKW6-2 1-255)
T6 sequence: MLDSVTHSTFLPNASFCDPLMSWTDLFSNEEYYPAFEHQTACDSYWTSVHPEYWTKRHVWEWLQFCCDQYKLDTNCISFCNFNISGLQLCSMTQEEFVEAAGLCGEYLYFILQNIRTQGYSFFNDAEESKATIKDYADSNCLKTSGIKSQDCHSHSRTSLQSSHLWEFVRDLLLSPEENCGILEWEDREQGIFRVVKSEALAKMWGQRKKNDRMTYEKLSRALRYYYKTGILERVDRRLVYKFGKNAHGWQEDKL
Method in brief: as §1

ETV3 = target: T7, ETV3 (Homo sapiens, UniProt P41162-2 1-143)
T7 sequence: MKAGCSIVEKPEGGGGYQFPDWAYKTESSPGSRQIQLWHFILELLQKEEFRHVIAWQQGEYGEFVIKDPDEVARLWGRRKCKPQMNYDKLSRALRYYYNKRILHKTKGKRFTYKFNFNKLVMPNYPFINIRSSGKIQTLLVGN
Method in brief: as §1

ETV6 = ETV6 (Homo sapiens, UniProt P41212 1-452)
Chain of ETV6 (P41212 whole entry): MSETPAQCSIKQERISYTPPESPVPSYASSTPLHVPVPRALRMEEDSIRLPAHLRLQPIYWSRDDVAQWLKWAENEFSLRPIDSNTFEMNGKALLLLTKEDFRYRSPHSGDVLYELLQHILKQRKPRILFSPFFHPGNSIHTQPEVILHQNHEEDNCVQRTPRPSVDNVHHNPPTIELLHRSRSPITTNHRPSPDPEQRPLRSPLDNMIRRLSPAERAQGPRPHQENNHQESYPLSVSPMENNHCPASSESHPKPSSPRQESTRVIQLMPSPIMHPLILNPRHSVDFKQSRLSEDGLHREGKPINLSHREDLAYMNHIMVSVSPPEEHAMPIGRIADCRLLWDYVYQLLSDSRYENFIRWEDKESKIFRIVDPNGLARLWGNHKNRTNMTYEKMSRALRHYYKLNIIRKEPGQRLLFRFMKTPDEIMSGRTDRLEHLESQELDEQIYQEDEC
Method in brief: as §1

Row | Sequence | binding signal (ERF) | binding signal (ETV3L) | binding signal (ETS2) | binding signal (SPDEF) | binding signal (ETV7) | binding signal (ELF5) | binding signal (ETV3) | binding signal (ETV6)
1 | CTACTT | 1.85 fold enrichment (6-mer frequency, TF over GST control) | 1.84 fold enrichment (6-mer frequency, TF over GST control) | 1.95 fold enrichment (6-mer frequency, TF over GST control) | 1.79 fold enrichment (6-mer frequency, TF over GST control) | 1.8 fold enrichment (6-mer frequency, TF over GST control) | 2 fold enrichment (6-mer frequency, TF over GST control) | 1.76 fold enrichment (6-mer frequency, TF over GST control) | 2.02 fold enrichment (6-mer frequency, TF over GST control)
2 | ATAGTA | 1.23 fold enrichment (6-mer frequency, TF over GST control) | 1.11 fold enrichment (6-mer frequency, TF over GST control) | 1.06 fold enrichment (6-mer frequency, TF over GST control) | 1.07 fold enrichment (6-mer frequency, TF over GST control) | 1.3 fold enrichment (6-mer frequency, TF over GST control) | 1.13 fold enrichment (6-mer frequency, TF over GST control) | 1.15 fold enrichment (6-mer frequency, TF over GST control) | 1.25 fold enrichment (6-mer frequency, TF over GST control)
3 | ATAACT | 1.24 fold enrichment (6-mer frequency, TF over GST control) | 1.22 fold enrichment (6-mer frequency, TF over GST control) | 1.27 fold enrichment (6-mer frequency, TF over GST control) | 1.18 fold enrichment (6-mer frequency, TF over GST control) | 1.24 fold enrichment (6-mer frequency, TF over GST control) | 1.29 fold enrichment (6-mer frequency, TF over GST control) | 1.34 fold enrichment (6-mer frequency, TF over GST control) | 1.27 fold enrichment (6-mer frequency, TF over GST control)
4 | TTTCGT | 1.21 fold enrichment (6-mer frequency, TF over GST control) | 1.46 fold enrichment (6-mer frequency, TF over GST control) | 1.37 fold enrichment (6-mer frequency, TF over GST control) | 1.42 fold enrichment (6-mer frequency, TF over GST control) | 1.34 fold enrichment (6-mer frequency, TF over GST control) | 1.33 fold enrichment (6-mer frequency, TF over GST control) | 1.4 fold enrichment (6-mer frequency, TF over GST control) | 1.35 fold enrichment (6-mer frequency, TF over GST control)
5 | TTACAG | 1.32 fold enrichment (6-mer frequency, TF over GST control) | 1.22 fold enrichment (6-mer frequency, TF over GST control) | 1.21 fold enrichment (6-mer frequency, TF over GST control) | 1.18 fold enrichment (6-mer frequency, TF over GST control) | 1.22 fold enrichment (6-mer frequency, TF over GST control) | 1.16 fold enrichment (6-mer frequency, TF over GST control) | 1.16 fold enrichment (6-mer frequency, TF over GST control) | 1.19 fold enrichment (6-mer frequency, TF over GST control)
6 | GAACCT | 1.04 fold enrichment (6-mer frequency, TF over GST control) | 1.18 fold enrichment (6-mer frequency, TF over GST control) | 1.14 fold enrichment (6-mer frequency, TF over GST control) | 1.08 fold enrichment (6-mer frequency, TF over GST control) | 1.19 fold enrichment (6-mer frequency, TF over GST control) | 1.03 fold enrichment (6-mer frequency, TF over GST control) | 1.1 fold enrichment (6-mer frequency, TF over GST control) | 1.03 fold enrichment (6-mer frequency, TF over GST control)
7 | GCTCTA | 1.27 fold enrichment (6-mer frequency, TF over GST control) | 1.24 fold enrichment (6-mer frequency, TF over GST control) | 1.16 fold enrichment (6-mer frequency, TF over GST control) | 1.15 fold enrichment (6-mer frequency, TF over GST control) | 1.19 fold enrichment (6-mer frequency, TF over GST control) | 1.14 fold enrichment (6-mer frequency, TF over GST control) | 1.1 fold enrichment (6-mer frequency, TF over GST control) | 1.09 fold enrichment (6-mer frequency, TF over GST control)
8 | ATGCCT | 1.42 fold enrichment (6-mer frequency, TF over GST control) | 1.28 fold enrichment (6-mer frequency, TF over GST control) | 1.43 fold enrichment (6-mer frequency, TF over GST control) | 1.41 fold enrichment (6-mer frequency, TF over GST control) | 1.26 fold enrichment (6-mer frequency, TF over GST control) | 1.34 fold enrichment (6-mer frequency, TF over GST control) | 1.4 fold enrichment (6-mer frequency, TF over GST control) | 1.29 fold enrichment (6-mer frequency, TF over GST control)

From PMC7862700, “An all-to-all approach to the identification of sequence-specific readers for epigenetic DNA modifications on cytosine”
